Screening data deposited in PubChem BioAssay by National Center for Advancing Translational Sciences (NCATS).
Rows were chosen to be rich in hits. Some 4.4% of all compounds tested hit in one or more screens of this group.
TRHR enhancer-1 – qHTS for Small Molecule Agonists and Allosteric Enhancers of Human TRH Receptor: Primary Screen for Enhancers; Thyrotropin-releasing hormone receptor (Homo sapiens), P34981; TRHR cells, fluo-8 calcium fluorescence, EC20 TRH enhancement; enhancement, % at 2 µM; 360,000 compounds, 0.66% hits; in the data active means enhancement above about 30%; further: 0% is about no effect
Target sequence (P34981 whole entry, looked up): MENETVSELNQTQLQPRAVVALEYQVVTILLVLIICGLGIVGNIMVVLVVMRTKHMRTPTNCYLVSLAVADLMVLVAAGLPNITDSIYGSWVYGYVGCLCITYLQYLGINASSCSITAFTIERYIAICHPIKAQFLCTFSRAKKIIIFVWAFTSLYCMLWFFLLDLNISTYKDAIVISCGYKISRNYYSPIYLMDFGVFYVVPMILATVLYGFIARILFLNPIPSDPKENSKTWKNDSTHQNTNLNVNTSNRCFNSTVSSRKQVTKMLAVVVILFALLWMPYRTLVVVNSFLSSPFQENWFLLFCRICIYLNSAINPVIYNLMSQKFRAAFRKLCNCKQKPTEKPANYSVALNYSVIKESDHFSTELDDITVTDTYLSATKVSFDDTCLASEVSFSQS
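TRHR-expressing cells loaded with fluo-8 calcium dye were read kinetically (ex 480/em 530) during compound addition, then stimulated with an EC20 of TRH (10 nM final). Enhancement of the Gq-mediated intracellular calcium response was scored.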
USP1-UAF1 inh – Inhibitors of USP1/UAF1: Primary Screen | Potency, µM (titrated, usually from 57.1 µM), for the others: at the top dose activity change, negative = inhibition, most hits filed as inhibitors | 390,000 compounds, 0.23% hits | recombinant USP1/UAF1, Ub-Rhodamine cleavage fluorescence | Ubiquitin carboxyl-terminal hydrolase 1 (Homo sapiens), O94782 | AID 743255, 2014; further: potency means the concentration at half of the fitted maximal effect; on the % scale 0 is the no-effect control and ±100 the full control effect; nearly all actives have a fitted effect of over 60% in size
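High-throughput fluorogenic screen: 1nM USP1/UAF1 complex, Ub-Rho substrate 150nM final, 50mM HEPES pH 7.8 with 0.5mM EDTA, 0.1 mg/ml BSA, 1mM TCEP and 0.01% Tween-20.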
D1 PAM – Potentiators of Human D1 Dopamine Receptor: qHTS. HEK293 TREx D1 cells, calcium flux, dopamine EC20 potentiation. 360,000 compounds, 0.036% hits. D(1A) dopamine receptor (Homo sapiens), P21728. AID 504651, 2011. potentiation, % at 10 µM; in the data active means potentiation above about 30%; further: 0% is about no effect
TRHR agonist-1 – qHTS for Small Molecule Agonists and Allosteric Enhancers of Human TRH Receptor: Primary Screen for Agonists; TRHR cells, calcium flux fluo-8, FDSS agonist mode; activation, % at 2 µM; AID 493084, 2011; 360,000 compounds, 0.18% hits; in the data active means activation above about 30%; further: 0% is about no effect
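In this calcium-flux screen, cells bearing human TRHR are dye-loaded with fluo-8, baselined for 10 cycles, then exposed to library compounds; positive kinetic calcium responses during the agonist phase mark hits, with TRH as control.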
D1 antag – Antagonist of Human D 1 Dopamine Receptor: qHTS; D(1A) dopamine receptor (Homo sapiens), P21728; HEK293 TREx D1 cells, calcium flux, dopamine EC80; stronger effect = lower value; activity change, negative = inhibition, % at 10 µM; 360,000 compounds, 3.2% hits; in the data active means activity change below about -30%; further: on the % scale 0 is the no-effect control and ±100 the full control effect
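Using tetracycline-induced force-coupled D1 Hek293 cells and a calcium dye, signals were followed for 180 s after compound, then for 180 s after EC80 dopamine, to detect inhibitors.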
D1 ag – Allosteric Agonists of the Human D1 Dopamine Receptor: qHTS; D(1A) dopamine receptor (Homo sapiens), P21728; HEK293 T-REx D1 cells, calcium flux, agonist mode; activation, % at 2 µM; 360,000 compounds, 1% hits; in the data active means activation above about 30%; further: 0% is about no effect
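Inducible HEK293 T-REx D1 cells, force-coupled to calcium signalling, were plated at 4000 cells/well with tetracycline and held overnight at 30 C. After no-wash calcium dye loading, compound-evoked calcium rise over 180 s flagged agonists.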
TRHR enhancer-2 – qHTS for Small Molecule Agonists and Allosteric Enhancers of Human TRH Receptor: Confirmation Screen for Enhancers; TRH receptor cell assay, enhancer confirmation qHTS; activity change, negative = inhibition, % at 46.1 µM; 970 tested, under 10 active; shares compounds with TRHR enhancer-1;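 further: compound effect scored on response to added TRH at EC20 of 10 nM; 0% is about no effect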
TRHR agonist-2 – qHTS for Small Molecule Agonists and Allosteric Enhancers of Human TRH Receptor: Confirmation Screen for Agonists; shares compounds with TRHR enhancer-1; TRHR-expressing cells, agonist activation read-out; 970 compounds, 8% hits; Potency, µM (highest dose often 46.1 µM), without a hit: at the highest dose activation, most hits filed as activators; further: potency means the concentration at half of the fitted maximal effect; 0% is about no effect; nearly all actives have a fitted effect of over 75% in size
* hit, by the source's call; ? = inconclusive; . = no result shown. Unless noted, the call rests on the fitted dose curve; in most records, active means well fitted curve in the direction sought with a large enough effect; inconclusive means small, poorly fitted or top-dose-only effect, or another doubt; inactive means no such curve, though single readings can be large; an effect the other way counts as inactive or inconclusive.

SMILES	TRHR enhancer-1	USP1-UAF1 inh	D1 PAM	TRHR agonist-1	D1 antag	D1 ag	TRHR enhancer-2	TRHR agonist-2
CCN1C(=O)c2cccc3c(S(=O)(=O)Nc4ccccc4OC)ccc1c23	18	-16%	-4	56*	-10	0	-6	?
O=C1CC(c2ccco2)CC(O)=C1C=Nc1ccc(Br)cc1 (configuration not stated)	1	-3%	-2	3	.	3	.	.
CCC(C)NC(=O)Cn1c(=O)n(-c2ccc(C)c(C)c2)c(=O)c2c(C)c(C(=O)N(CC)CC)sc21 (configuration not stated)	-2	-3%	-3	0	-8	1	.	.
Cc1cccc(NC(=O)CSc2nc(=O)n(Cc3ccncc3)c3c2CCC3)c1C	-4	-13%	-2	0	.	-1	.	.
CC(=O)N/N=C/c1c(C)[nH]n(-c2ccccc2)c1=O	44*	1%	-9	-1	-24	4	-4	5%
Nc1n[nH]c(C2CCCCC2)n1	-2	-25%	-2	1	1	3	.	.
COCCCNC(=O)c1cc2n(n1)CCCN(Cc1ccc(C)cc1)C2=O	4	-14%	-1	-1	5	-1	.	.
COC(=O)CN(c1nc(C)cc(OC)n1)S(=O)(=O)c1ccccc1	68*	-15%	0	-1	-16	1	-7	2%
CC1=CC(=C(C#N)c2nc3ccccc3s2)C=C(C)N1CC1CCCO1 (configuration not stated)	5	?	-6	39*	6	43*	?	18µM*
COC(=O)N/N=C\c1c(C)[nH]n(-c2ccccc2)c1=O	2	-16%	-8	0	-3	1	.	.
CCOC(=O)c1c(C)c(-c2ccccc2)n(CC(=O)NCc2ccccc2)c1C	1	-17%	-7	0	-2	1	.	.
CCCc1cnc2c(c1SCc1cccc(F)c1)c(=O)n(C)c(=O)n2C	-2	?	8	0	.	9	.	.
COc1ccccc1C/C(N)=N/OC(=O)c1cccs1	47*	-16%	9	0	2	0	-2	-1%
CCOC(=O)c1cc(C)sc1NC(=O)CSC1=NCCS1	56*	-17%	-4	0	2	2	-5	6%
